Assay results as given in PubChem BioAssay AID1508600 (Functional Genomics Laboratory (NCATS/FGL), 2020).
Screen size: about 53,000 sequences; about 3,700 (7%) were called active. The entries come from a sample that favours actives as a whole. Values without a mark were called inactive.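 How the source made its calls: active means gene knockdowns whose robust z-score for IL-1 alpha signal is at least 2 or at most -2, so actives lie on both sides; inactive means the rest.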

Test: Components of the Cytosolic LPS Sensing Pathway: Gene Identification via Genome-wide siRNA Screen;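 further: robust z of the log signal after scaling to non-targeting control siRNA wells of the plate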
Details: RAW264.7 macrophages, IL-1a HTRF, actives lie on both sides, screened at 100 nM (by protocol), cells primed 5 h with Pam3CSK4 first
How it was run: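 Read-out: IL-1a HTRF on supernatant, divided by plate negative-control median ×100, log-transformed and converted to robust z-score. Cells were RAW264.7 given 100 nM siRNA, Pam3CSK4-primed 5 hours, then LipidA-transfected 24 hour.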

Sequence | z-score
GGGAAGCCUUUUUUAUCGGTT against V1rb5 | 0.838
CCCACAGUACAUUCUAAAATT against Arsb | 0.776
CGGUGCUUGCUUCUAUGUGTT against Olfr642 | 0.201
GGAAUACGGAAUCAUGGUUTT against Ift52 | -0.0653
GGUUAAAAGCCAUGUGUAATT against Pggt1b | -0.151
GGAGAUCGAUAUUCGACUATT against 4933434E20Rik | -2.48 (active)
GGUGGACAGGAGAAAGGAATT against Npy6r | -0.578
CGUGGUGCAGAAUUUUUAUTT against Cldn14 | 1.13
GGCUCGAUUACUGAGUACATT against Bnip2 | 0.884
GGUGCUGGUGGAUGAACUATT against Nags | -1.5
GCAGAGCAUGCCUUACUGUTT against Eif4ebp1 | 4.39 (active)
GCAUACCCUAUUUAGUUUUTT against Gpr33 | -0.00896
CGUGUUCAGCGUAGAAACUTT against Ttll1 | 0.283
GGCUCUAAAUUUUUUGUUCTT against Derl1 | 0.532
GCAUUCAGUUGGGACAGUATT against Hsh2d | 0.443
GGUUCCAUAACCUGUGUCATT against Fbxo28 | 0.272
GGAUGAGGACAAGUGCUCUTT against Agpat4 | -3.47 (active)
GGAGGAUCUUGAGUUGGAGTT against Nupr1l | 2.32 (active)
GCACGAGAGACAUUUCUCCTT against Kat7 | -2.32 (active)
GGAUUAAAUGGUGGUGGAGTT against Dnajb6 | -1.1
CCCAGAAGGACGGCACUAGTT against H2-DMb2 | 0.265
GCUUGAAUUUCUGUGGAGGTT against Olfr1320 | -2.44 (active)
GCGUAGACUUGAGGACUUATT against Uimc1 | -0.705

Sequence | z-score
CGUUUGAUGAGACCAUGUATT against Vwf | -0.459
CCUAUAUCAUCAUGGUUUGTT against Tmx1 | 2.4 (active)
GGUUUGAUUAUACCUAUCATT against Tenm2 | -0.337
GGACUUGAUUAUCUACACUTT against Stk24 | -2.24 (active)
GGCUGCUAUCAUGGAAUUATT against Ppp2cb | 0.924
GCGAGUAGGACCAGUGAAATT against Xpo1 | -2.67 (active)
GGCUUUUGAAGUAAAUACATT against Pcdhb14 | 2.65 (active)
AAGAGCCAUUAAUCGAGAATT against Cklf | -0.0691
GGACAAAGAAAAAGAUUCCTT against Stxbp6 | -0.169
GGCUUCCCGGAGUAACAAUTT against Dlgap1 | -0.742
GGAACUUCAUAAACACUUGTT against Oas3 | -0.545
GCCAAGUACUCGUUUCCACTT against Wtap | 0.826
GGGAAAACACAAAGAAGAATT against Angpt1 | 0.307
GGAGAAAGCAGAGAUAAAATT against Cdk11b | -1.8
GGUCAUAGCUGGAUUCCUUTT against Olfr1453 | -1.47
GGGCAGGUUGUCUUUCUACTT against Plpp1 | 0.997
GCAAGAAACGGGAACUAUUTT against Mettl7b | 1.25
CCUACCAGUUCCUAUUUAGTT against Alas2 | 0.452
CCUGGUACAUCUCUGUUACTT against Olfr449 | 1.53
GGCAAUCUCCUUUAAUUGATT against Zfp329 | 0.237
GGACAUCAAUUCAACAGUUTT against Lifr | -0.361
GCAUAUUGUGCGACUUUUCTT against Utp15 | -2.16 (active)
GGUGGAUUCUAUUAAAUGCTT against Gm14461 | 0.462

Sequence | z-score
GGCCCAUUGUUUGAGCCCATT against A530013C23Rik | -0.961
GGGUGAAAAAGGAAUAAAGTT against Col7a1 | 0.344
GGUUGAAACUGCUCUCAAGTT against Prl2a1 | 1.77
CGAGUUAGUUUUUCUGGGCTT against Tctex1d4 | 0.997
CCAAUCACCAGAGACUAACTT against Slain1 | 2.81 (active)
GGAGGAGGAGCUGAAGAAATT against Atp12a | -0.679
GGUUUGAGAGUGGUAAUCUTT against Agbl3 | 2.17 (active)
CGAGAUGUUUAUUCAACAUTT against Tcf23 | -0.431
GCAAAGGAUCCAAUUUUAGTT against Rnf227 | 1.28
GGUAGAUCAGUAAUAGUUATT against Glrb | 0.837
GGAGCAUCCUGGCAAACAGTT against Slc51b | -1.32
GGUGUUCAGAUGGUUCCCATT against Exosc1 | -1.19
GAGCUAAGCAAGAUGCUAGTT against Sox17 | 3.97 (active)
GGGUUCUUUCACUGAACGATT against Pskh1 | 0.9
GGAUUCACAUUUCUAAAGCTT against Adcy8 | 1.31
GGCCCUCCCAAAUCAUUUGTT against Slc30a6 | 0.188
GGAAGUCCAUCUCUUUUGCTT against Olfr56 | 0.213
GGACCAGAGUAACUUGAAUTT against Zfp128 | -0.66
GUACCUCUACUAUUCCUUUTT against Krtap5-2 | -0.13
GCACAAGCGAAGAAGUUUGTT against Ube2i | -0.0933
UUUCGAGCUGAUCCAUGAGTT against Tbata | 1.19
CCACAUACAUUUCACAGGGTT against Kdf1 | -0.806
GGUGAACGAACAUUGGUAUTT against Sorbs3 | -0.614
